Assay outcomes as filed in PubChem BioAssay.
FLuc counter: inhibits or activates purified firefly luciferase, miR-21 counter-screen. 360,000 compounds, 6.9% hits. AID 588342. Potency, µM (top dose mostly 57.5 µM), for the others: top-dose activity change, negative = inhibition, most hits filed as inhibitors. P08659. purified FLuc, Km substrates, luminescence inhibition;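 also: plate controls were vehicle for no effect and reference inhibitor for full effect; nearly all actives have a fitted effect of over 55% in size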
Target sequence (P08659 whole entry, looked up): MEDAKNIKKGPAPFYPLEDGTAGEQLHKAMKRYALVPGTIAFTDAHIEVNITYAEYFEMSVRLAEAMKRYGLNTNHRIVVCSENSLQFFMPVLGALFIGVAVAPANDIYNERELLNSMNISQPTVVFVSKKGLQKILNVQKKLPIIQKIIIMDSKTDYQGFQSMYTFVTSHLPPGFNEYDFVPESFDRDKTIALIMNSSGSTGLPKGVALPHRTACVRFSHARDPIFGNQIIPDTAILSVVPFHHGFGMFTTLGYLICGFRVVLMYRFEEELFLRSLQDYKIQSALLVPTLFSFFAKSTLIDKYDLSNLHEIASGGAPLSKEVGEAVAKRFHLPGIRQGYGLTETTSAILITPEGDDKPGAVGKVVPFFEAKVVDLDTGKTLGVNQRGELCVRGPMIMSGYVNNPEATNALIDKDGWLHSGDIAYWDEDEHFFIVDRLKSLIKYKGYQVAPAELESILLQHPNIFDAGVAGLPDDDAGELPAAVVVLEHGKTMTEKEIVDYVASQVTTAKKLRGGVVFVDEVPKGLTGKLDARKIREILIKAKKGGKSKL
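Purified P. pyralis luciferase (10nM final) with 10uM D-luciferin and 10uM ATP (Km levels) in 50mM Tris acetate pH 7.5, 10mM Mg acetate, 0.01% Tween-20, 0.05% BSA; qHTS 6-point titration, ~60 µM downward; luminescence read.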
NPC1 prom act: NPC1 promoter activation; Huh7 NPC1 promoter luciferase reporter, 24 h; Potency, µM (series often up to 9.22 µM), for the others: at the top dose activation, usual class: activators; 320,000 compounds, 2.4% hits; AID 485313; also: % of control where 0% means no effect; nearly all actives have a fitted effect of over 60% in size
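Readout is luciferase luminescence, reflecting NPC1 promoter activation in stably transfected Huh7 cells after 24 h compound exposure at 37 °C in reduced-serum medium with 10% FBS.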
SMN2 splice enh: increases expression of the SMN2 splice variant | 210,000 compounds, 2.8% hits | HEK293 SMN2-luciferase splicing reporter, luminescence, 30-36 h | Potency, µM (titrated, usually from 46.1 µM), for inactives: at the highest dose activity change, positive = activation, usual class: activators; also: % of control where 0% means no effect; nearly all actives have a fitted effect of over 55% in size
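HEK293 cells carry an SMN2 minigene-luciferase reporter in which exon 7 inclusion puts luciferase in frame. Cells were seeded at 2000 cells/well, attached for 10-12 hours, then exposed to compounds for 30-36 hours at 37C before ONE-Glo luminescence.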
ELG1 genotox: induces genotoxicity in HEK293T cells with luciferase-tagged ELG1. HEK293T ELG1-luciferase reporter, luminescence, 16 h. Potency, µM (doses to about 46 µM), inactives show at the highest dose activity change, positive = activation, hits mostly activators. 330,000 compounds, 1.3% hits. AID 504466; also: % of control where 0% means no effect; nearly all actives have a fitted effect of over 60% in size
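HEK293T cells expressing luciferase-tagged ELG1 were treated with compound or DMSO for 16 hr at 37°C. Luciferase activity was then read after 30 min with ONE-Glo at room temperature; rising signal flags genetic stress.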
Rab9 prom act: activates the Rab9 promoter; Huh7 Rab9 promoter-luciferase reporter, luminescence, 24 h; Potency, µM (top dose mostly 9.22 µM), for inactives: at the highest dose activation, negative = inhibition, usual class: activators; 320,000 compounds, 2.8% hits; AID 485297; also: % of control where 0% means no effect; nearly all actives have a fitted effect of over 60% in size
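Luminescence read-out: Huh7 cells stably expressing Rab9-luciferase, treated 24 h with compound at 37 °C, then lysed with luciferase reagent for 10 min at ambient before reading.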
* marks the source's active call; other numbers are inactive results; ? = inconclusive; . = no result shown; [ ] = dose if it differs, or a comment. In the library only some 7.5% were active in any assay of this set; here they are far more common. Calls follow the shape of the dose curve; as a rule, active = well fitted curve in the direction sought with a large enough effect; inconclusive = small, poorly fitted or top-dose-only effect, or another doubt; inactive = no such curve, though single readings can be large; an effect the other way counts as inactive or inconclusive. Potency is read from the fitted curve at half-maximal effect.

SMILES | FLuc counter | NPC1 prom act | SMN2 splice enh | ELG1 genotox | Rab9 prom act
CCOC(=O)c1c(C)[nH]c(C)c1S(=O)(=O)N1CCC(C(=O)NCc2ccc(OC)cc2)CC1 | 3% | . | . | . | .
COc1ccc2c(Sc3ccccc3)c(C(=O)NCCc3ccc(Cl)cc3)[nH]c2c1 | 5.4µM* | . | . | . | .
O=C(c1ccco1)N1CCN(C(c2ccccn2)c2nnnn2C2CCCC2)CC1 (configuration not stated) | 15µM* | ? | 13µM* | ? | ?
CC(C)(C)c1cc(-c2ccccc2)no1 | ? | -1% | . | -1% | -7%
Cc1ccccc1-c1cc(-c2ccccc2O)on1 | 1.9µM* | ? | 7.1µM* | ? | ?
Cc1ccc(N=Nc2c(N)n(-c3ccccc3)[nH]c2=O)cc1 | 4.8µM* | ? | ? | ? | ?
COc1ccc(N(C)C(=O)CCC(=O)Nc2ccc3nc(N4CCOCC4)cc(C)c3c2)c(OC)c1 | ? | -2% | . | -2% | 16%
Cc1ccccc1NC(=O)CSc1nc(-c2ccccc2)cc(=O)[nH]1 | -10% | -5% | . | 6% | -6%
COc1ccc(Cc2nc(C(=O)Nc3ccccc3)cs2)cc1 | 19µM* | ? | -67% | 0% | 22%
O=C(NC1CC1)c1sc2ccccc2c1Cl | 15µM* | ? | . | ? | ?
O=C1C2C3C=CC(C3)C2C(=O)N1/N=C/c1ccc(-c2ccccc2[N+](=O)[O-])o1 (configuration not stated) | 19µM* | 17% | ? | 3% | 24%
CC(=O)NS(=O)(=O)c1ccc(NC(=O)c2cc(-c3ccc(C)c(C)c3)nc3ccccc23)cc1 | 1.3µM* | 13% | 2% | 3% | 10%
Fc1ccc2nc(Nc3nc4cc5c(cc4s3)OCCO5)sc2c1 | ? | 2.8µM* | ? | ? | 2.8µM*
O=C(Nc1cccc(-c2cn3ccsc3n2)c1)c1ccccc1 | 11µM* | 14% | -7% | -8% | 15%
O=C(/C=C/c1ccco1)Nc1ccc(CN2CCOCC2)cc1 | 6µM* | 1.4µM* | . | ? | 2.8µM*
COc1ccc(C2CC(c3ccccc3)=NN2C(=O)c2cccs2)cc1 (configuration not stated) | 17µM* | 21% | . | 3% | ?
COc1cccc(-c2nnc(Nc3nc4c(F)cccc4s3)o2)c1 | 4.8µM* | 2.8µM* | 11µM* | 11% | 3.2µM*
Cc1cc(C)n(-c2ccc(C(=O)Nc3cccc([N+](=O)[O-])c3)cc2)n1 | 1% | -7% | -33% | -18% | -3%
CC1CCN(C(=S)NC(=O)C2CCCCC2)CC1 | 4% | -6% | -5% | -2% | 3%
CN1CCN(C(=O)c2cc(COc3ccc(F)cc3Cl)on2)CC1c1ccccc1 (configuration not stated) | -7% | -2% | . | -2% | -2%
COc1ccccc1-n1cnc2c(c1=O)c1nc3ccccc3nc1n2-c1ccc(C)c(C)c1 | 4% | -10% | -16% | -6% | -1%
CC(=O)Nc1ccc(NC(=O)c2cc(-c3ccc(C)c(C)c3O)n[nH]2)cc1 | 5.4µM* | 10% | . | -16% | 20%
Cc1ccccc1/C=N/NC(=O)CSc1nc2ccccc2o1 | 2% | -2% | ? | ? | -3%
COc1cc(OC)cc(C(=O)OCC(=O)N(C)c2ccccc2)c1 | 0% | 3% | . | 4% | 4%
CN(C)c1ccc(N=Nc2cccc3ccoc23)cc1 | 1.2µM* | ? | 3.5µM* | 6.5µM* | ?
SMILES | FLuc counter | NPC1 prom act | SMN2 splice enh | ELG1 genotox | Rab9 prom act
CC#CC[N+](C)(C)CCCCCCCC | 0% | -8% | . | -8% | -14%
O=C(N/N=C/c1cccc([N+](=O)[O-])c1)c1cc(-c2ccccc2)nc2ccccc12 | 2% | -3% | -2%[1.84 µM] | 5% | 0%
COc1ccc(-c2nc(C)ncc2N=Nc2ccccc2)cc1 | ? | 0% | -42% | 4% | 0%
COc1ccc(-c2cc(C(=O)NC3CCCC3)no2)cc1 | 2.1µM* | 0.79µM* | . | 3.7µM* | 1.8µM*
O=C(/C=C/c1ccccc1Cl)Nc1cccc(S(=O)(=O)NC2=NCCCCC2)c1 | 1.2µM* | ? | 14µM* | 5% | ?
Fc1cccc(-n2c(-c3ccco3)nc3nc4ccccc4nc32)c1 | 5% | 0% | -17% | -4% | 3%
CCOC(=O)C1=C(C)Nc2ccc(C)cc2S1 | ? | 15% | -9% | 0% | 4%
Cc1cc(C)nc(-n2nc(C)c(Sc3ccc(F)cc3)c2N)n1 | 11µM* | 2.5µM* | 16µM* | ? | 3.5µM*
Oc1ccc(N=Nc2ccc3c(c2)OCO3)c2ccccc12 | 7.6µM* | ? | . | 5.2µM* | 3.2µM*
O=CN(/C=C1\Sc2ccccc2C1=O)Cc1ccccc1 | 11µM* | 10% | -4% | ? | 18%
CC(OC(=O)CCN=C1NS(=O)(=O)c2ccccc21)C(=O)Nc1ccc(F)c(F)c1F (configuration not stated) | 2% | 4% | . | -2% | 1%
Cc1ccccc1CSCc1ccc(C(=O)NCCc2ccccc2)o1 | -15% | . | . | . | .
Cc1cc(=O)oc2cc(NC(=O)c3cccc(S(=O)(=O)N(C)C)c3)ccc12 | ? | 1.3µM* | . | ? | 0.89µM*
C/C(=N\Nc1ccc(C(=O)O)cc1)c1ccc(S(=O)(=O)NCc2ccco2)cc1 | 17µM* | 19% | . | 10% | ?
COc1ccc2nc(NC(=O)c3cc(=O)c4ccccc4o3)sc2c1 | 1.7µM* | . | 21% | . | .
O=C(/C=C/c1ccccc1Br)c1ccc2c(c1)OCO2 | 12µM* | 17% | . | 21% | 11%
Cc1ccc2oc(=O)c(-c3ccc(O)cc3)c(C)c2c1 | ? | 6% | . | 13% | -3%
O=C(Nc1ccccc1)N1CC=C(c2ccc(F)cc2)CC1 | 24µM* | 4.5µM* | 11µM* | ? | 1µM*
O=S(=O)(Nc1cccc(-c2ccc(N3CCOCC3)nn2)c1)c1cc(Cl)ccc1Cl | 7.6µM* | 19% | . | ? | ?
O=C(O)c1cccc(NC(=S)N/N=C/c2ccccn2)c1 | 0.38µM* | 0.28µM* | 0.89µM* | ? | 0.32µM*
FC(F)(F)c1ccc(CN2CCN(Cc3ccco3)CC2)cc1 | -2% | 3% | . | -1% | 1%
Nc1nc2nc(-c3ccc(OCc4ccccc4)cc3)cc(C(F)(F)F)n2n1 | 3% | -2% | -9% | 0% | -4%
O=C(CSc1nc2ccccc2[nH]1)NCc1ccco1 | -13% | 8% | 16% | ? | 13%
CC(=O)c1ccc(NC(=O)CSc2ccc(-c3sc(C)nc3C)nn2)cc1 | 13µM* | 12% | . | -19% | 5%
O=C(COC(=O)c1ccco1)Nc1ccccc1 | ? | -2% | 12% | -1% | -4%
COc1ccc(CC(=O)Nc2cccc(-c3csc(C)n3)c2)cc1 | ? | -1% | 10% | -1% | -3%
CCOC(=O)c1c(C)[nH]c(N=Nc2ccccc2C)c1C | 15µM* | 28% | 19% | 23µM* | ?
Cn1ccnc1SCC(=O)Nc1cccc(Br)c1 | -16% | . | -1% | . | .
